# Data from PubChem BioAssay AID1835 (Johns Hopkins Ion Channel Center, 2009).
# The whole screen tested about 2,400 compounds, of which about 750 (31%) were called active. The list shows a part of the results. A number with no mark means an inactive call.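 How the source made its calls: active means median signal gain over dofetilide-blocked control wells reaching their mean plus 3 SD, so readout 1 at least 0; inactive means the rest.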
# Target: Voltage-gated inwardly rectifying potassium channel KCNH2 (Homo sapiens) (UniProt Q12809)
# Assay: modulators restoring hERG flux under dofetilide – cell-based, thallium flux, duplicate retest, dofetilide IC70, confirmation (AID 1835)
# Conditions: hERG cell line, FluxOR thallium flux, dofetilide-blocked; at 10 µM; hits give high values
# Chain of Voltage-gated inwardly rectifying potassium channel KCNH2 (Homo sapiens) (Q12809 whole entry, looked up): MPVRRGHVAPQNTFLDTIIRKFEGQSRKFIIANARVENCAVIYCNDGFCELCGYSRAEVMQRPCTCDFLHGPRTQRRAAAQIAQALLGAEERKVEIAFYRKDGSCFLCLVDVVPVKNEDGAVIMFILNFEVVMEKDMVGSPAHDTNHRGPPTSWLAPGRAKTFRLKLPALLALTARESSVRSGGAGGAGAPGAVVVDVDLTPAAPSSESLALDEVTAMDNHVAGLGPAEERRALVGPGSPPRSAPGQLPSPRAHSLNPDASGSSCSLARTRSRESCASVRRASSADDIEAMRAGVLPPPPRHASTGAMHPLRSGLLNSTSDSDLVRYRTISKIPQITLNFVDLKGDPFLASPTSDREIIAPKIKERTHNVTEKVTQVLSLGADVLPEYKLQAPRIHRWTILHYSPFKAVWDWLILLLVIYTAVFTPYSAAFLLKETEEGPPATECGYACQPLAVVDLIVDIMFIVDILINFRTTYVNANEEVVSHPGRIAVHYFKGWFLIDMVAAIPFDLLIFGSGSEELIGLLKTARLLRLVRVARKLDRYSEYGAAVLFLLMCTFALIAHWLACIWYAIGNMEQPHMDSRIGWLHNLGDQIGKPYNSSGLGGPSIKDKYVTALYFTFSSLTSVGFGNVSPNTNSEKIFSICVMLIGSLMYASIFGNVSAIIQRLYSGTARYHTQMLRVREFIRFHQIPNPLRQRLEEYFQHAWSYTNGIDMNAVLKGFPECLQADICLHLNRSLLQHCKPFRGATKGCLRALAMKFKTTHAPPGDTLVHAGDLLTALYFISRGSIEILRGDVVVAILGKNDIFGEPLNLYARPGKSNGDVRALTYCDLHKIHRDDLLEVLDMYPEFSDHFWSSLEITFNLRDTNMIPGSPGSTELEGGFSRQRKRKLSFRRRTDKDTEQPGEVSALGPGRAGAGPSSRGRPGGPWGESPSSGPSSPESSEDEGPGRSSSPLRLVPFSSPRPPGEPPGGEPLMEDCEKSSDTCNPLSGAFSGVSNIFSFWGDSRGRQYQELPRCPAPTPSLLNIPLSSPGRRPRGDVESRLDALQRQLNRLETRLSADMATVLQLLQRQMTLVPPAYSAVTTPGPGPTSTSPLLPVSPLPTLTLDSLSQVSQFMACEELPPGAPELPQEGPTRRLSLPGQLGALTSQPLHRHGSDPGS
row,SMILES,"activity increase over dofetilide control, less the hit threshold"
1,O=C(NC(=S)Nc1ccccn1)c1cc(-c2ccccc2)nc2ccccc12,1% (active)
2,Cc1ccccc1NC(=O)C(=O)NNC(=O)COc1ccc2ccccc2c1,48% (active)
3,O=C(CSc1nnc(SCc2ccccc2)s1)N/N=C/c1ccc(Cl)cc1Cl,-6%
4,Cc1ccc(C2C(C#N)=C(N)OC3=C2C(=O)CC(C)(C)C3)s1 (centres undefined),-4%
5,CC(=O)Oc1c(-c2ccc(Br)o2)oc2ccccc2c1=O,66% (active)
6,Cc1ccc(C2c3c(-c4ccccc4O)n[nH]c3C(=O)N2Cc2ccncc2)cc1 (centres undefined),-3%
7,CCCn1nnnc1NC(=O)c1cc(Cl)ccc1Cl,-8%
8,COc1ccc(Br)cc1CNc1ccccc1,-21%
9,O=C(NC(=S)N(CCO)Cc1ccccc1)c1cc(Br)ccc1Cl,7% (active)
10,O=c1cc(CN2CCN(S(=O)(=O)c3ccc4c(c3)OCCO4)CC2)c2ccc(O)cc2o1,-5%
11,O=C(NCc1ccco1)C1CCN(C(=O)Cc2ccccc2)CC1,-7%
12,CCC(=O)NC(=S)NNC(=O)c1ccccc1[N+](=O)[O-],-3%
13,CC(NC(=S)NC1CCCCC1)c1ccccc1 (centres undefined),-11%
14,Cn1nnnc1SCC(=O)NC1CCCc2ccccc21 (centres undefined),-21%
15,O=C(N/N=C\c1coc2ccccc2c1=O)c1ccco1,-24%
16,Cc1cccc(NC(=O)C(=O)NNC(=O)c2ccc(C(C)(C)C)cc2)c1,83% (active)
17,O=C(NC(=S)Nc1ccccc1)c1cc(-c2ccccc2)nc2ccccc12,8% (active)
18,COc1ccc(-c2cc(C(=O)Nc3ccccc3SC)no2)cc1,-2%
19,Cc1ccc(NC(=O)CCc2nc3sc4c(c3c(=O)[nH]2)CCCC4)c(Br)c1,-17%
20,Cc1ccc2c(c1)c1c(n2CC(O)Cn2nc(C)c(Br)c2C)CCCC1 (centres undefined),-8%
21,S=c1[nH]cc(Cc2ccccc2)s1,-5%
22,CCOC(=O)c1sc(NC(=S)NC(=O)c2ccc(OC)cc2)nc1C,-2%
23,Fc1ccc(NC(=S)Nc2nccs2)cc1,0%
24,Cc1ccc(CNS(=O)(=O)c2cc3c4c(c2)CCN4C(=O)CC3)cc1,-9%
25,CC(C)C(=O)Nc1ccc(NC(=O)CCc2ccccc2)cn1,-14%
26,O=c1oc2ccccc2c(NC2CCCCC2)c1NS(=O)(=O)c1ccc(Cl)cc1,-6%

row,SMILES,"activity increase over dofetilide control, less the hit threshold"
1,CCOc1ccc(-c2cccc(NC(=O)c3ccc(Br)o3)c2)nn1,-26%
2,COc1cccc2sc(Nc3nnc(-c4cccs4)o3)nc12,52% (active)
3,COC(=O)c1cc(S(=O)(=O)NCC2CCN(Cc3cc(C)ccc3C)CC2)c[nH]1,-12%
4,Clc1ccc(Nc2ccc(Cl)nn2)cc1,-6%
5,O=C(O)c1ccc(Cl)cc1Nc1nc2cc(Cl)ccc2o1,10% (active)
6,CSc1ccc(S(=O)(=O)N2CCC(C(=O)Nc3ccccc3C(F)(F)F)CC2)cc1,-17%
7,COC(=O)c1ccc(Oc2ccc(S(=O)(=O)N3CCCCC3)cc2N)cc1,-12%
8,Cc1c(C(=O)NC(=S)NCc2cccnc2)oc2ccccc12,-7%
9,Cc1cc(C)cc(N(C(=O)c2cc3ccccc3oc2=O)C2C=CS(=O)(=O)C2)c1 (centres undefined),-13%
10,O=C(NN=C1c2ccccc2-c2ccccc21)c1ccccc1,-5%
11,CCC(C)(C(=O)NC1CCCC1)N(C(=O)c1ccccn1)c1ccccc1 (centres undefined),-17%
12,COCCN(C(=O)CSc1nnc(C)n1Cc1ccccc1)c1c(N)n(CC(C)C)c(=O)[nH]c1=O,1% (active)
13,O=C(NNc1c(F)c(F)cc(F)c1F)c1cc2ccccc2oc1=O,-20%
14,CC(Oc1ccccc1F)C(=O)NC1CCS(=O)(=O)C1 (centres undefined),-9%
15,COC(=O)Cn1c(=O)c(=O)n(CC(=O)OC)c2ccccc21,-15%
16,O=C(Nc1nc2c(Br)cc(Br)cc2c(=O)s1)C1CCC1,1% (active)
17,O=C(C1CCN(S(=O)(=O)c2cc(Cl)ccc2Cl)CC1)N1CCOCC1,-16%
18,CC(C)(C)NS(=O)(=O)c1ccc(NC(=O)c2cc(-c3ccccc3)nc3ccccc23)cc1,-11%
19,O=c1[nH]c(=O)n(CCc2ccc(F)cc2)c(O)c1C=NCc1ccc2c(c1)OCO2,-26%
20,CCOC(=O)c1nc(C)n(-c2ccc(Cl)cc2)n1,-1%
21,CCOC(=O)c1ccc(Oc2cc(C)nc(SC)n2)cc1,10% (active)
22,S=C(Nc1ccc(Cl)cc1)c1nc2ccccc2s1,46% (active)
23,CCc1ccc2c(c1)c(N=NC1=NC(=O)CS1)c(O)n2CC,39% (active)
24,COc1cc(/C=C/C(=O)N[C@@H](Cc2c[nH]c3ccccc23)C(=O)O)ccc1O,-8%
25,O=C1c2ccccc2NC(c2ccc(Br)s2)N1O (centres undefined),41% (active)
26,O=C(CNC(=S)NC(=O)c1ccc(Br)o1)c1ccccc1,-3%

row,SMILES,"activity increase over dofetilide control, less the hit threshold"
1,CCCCCn1c(=S)[nH]c2ncccc2c1=O,40% (active)
2,CCOC(=O)CP(=O)(c1ccccc1)c1ccccc1,-9%
3,C=CCN(CC=C)C(=S)NC(=O)/C=C/c1ccc(OC)cc1,1% (active)
4,COc1ccccc1C(=O)NNC(=O)C(=O)Nc1ccc(C)c(Cl)c1,99% (active)
5,COCCNC(=O)C1CCN(S(=O)(=O)N2CCC3(CC2)OCCO3)CC1,-21%
6,Cc1ccc(-c2nc(CSCC(=O)N3CCOCC3)c(C)o2)cc1,-9%
7,C=CCN1C(=O)C(Cc2ccc(OCC)cc2)SC1=Nc1ccc(C(=O)O)cc1 (centres undefined),-11%
8,CCc1nnc(NC(=O)c2cccc(S(=O)(=O)N3CCN(c4ccccc4)CC3)c2)s1,-17%
9,Cc1ccc(NS(=O)(=O)c2cn(C)c(=O)n(C)c2=O)c(C)c1,0% (active)
10,CCc1c(C)sc(NC(=O)CN2CCN(C(=O)c3ccco3)CC2)c1C(=O)OC,1% (active)
11,Cc1ccc(C(C)NC(=O)c2ccc3c(c2)OCO3)cc1C (centres undefined),0%
12,Cc1ccc(OCCC(=O)OC(C)C(=O)NC2CC2)cc1 (centres undefined),-12%
13,O=C(Nc1nnc(C2=COCCO2)o1)c1ccc(Br)cc1,-42%
14,CSc1ccccc1-n1nnnc1SCC(=O)Nc1cc(C)ccc1C,-30%
15,Cc1ccc(C(C)C)c(OCc2n[nH]c(=S)o2)c1,-4%
16,S=c1[nH]nc(-c2ccccc2)n1/N=C/c1ccc(-c2ccccc2Cl)o1,-4%
17,Clc1cccc(OCCCN2CCCC2)c1Cl,2% (active)
18,CN(C)C(=O)c1ccc(NC(=O)c2cncc(Br)c2)cc1,-12%
19,O=C(O)CCCNC(=O)c1nn(Cc2ccccc2)c(=O)c2ccccc12,3% (active)
20,COc1ccc(C(=O)NC(=S)N2CCC(C)CC2)cc1,-11%
21,S=c1[nH]c(-c2cccs2)cn1-c1ccccc1,-5%
22,CCOc1cc(N2CCOCC2)c(OCC)cc1NC(=O)Cn1nc(C)c([N+](=O)[O-])c1C,16% (active)
23,Cc1cc(C)c(Cn2c3ccccc3c3cnn(CC(=O)NCc4ccccn4)c(=O)c32)c(C)c1,-4%
24,CCc1nc2sc3c(c2c(=S)[nH]1)CC(C)(C)OC3,-8%
25,Cc1cc(-c2cccc(Br)c2)c(C#N)c(N)n1,-15%
26,CCNC(=S)Nc1nc2c(cc1C(=O)OCC)CCCC2,2% (active)

row,SMILES,"activity increase over dofetilide control, less the hit threshold"
1,Oc1c(Br)cc(Br)cc1C=Nc1cccc2ncccc12,-7%
2,CCCCC(=O)Nc1ccc(NCc2ccc(C)s2)cc1,14% (active)
3,O=C(Cn1c(=O)oc2ccccc21)Nc1ccc(F)c(F)c1,-29%
4,Brc1ccc(C2=CC(c3ccco3)n3nnnc3N2)cc1 (centres undefined),-13%
5,C=CCn1c(=S)[nH]c2cc(-c3ccccc3)sc2c1=O,6% (active)
6,Cc1ccc(C(C(=O)NC(C)(C)C)N(Cc2cccnc2)C(=O)C(=O)NC2CCCCC2)o1 (centres undefined),0% (active)
7,CC(C)NC(=S)N/N=C/c1ccc(C(C)(C)C)cc1,-13%
8,CCC(NS(=O)(=O)c1cn(C)nc1C)c1ccccc1 (centres undefined),-8%
9,CC1=NN(C(=O)c2ccccc2Br)C(O)(c2ccc(Cl)cc2)C1 (centres undefined),-15%
10,CS(=O)(=O)Nc1cccc(-c2cn3ccccc3n2)c1,-13%
11,S=c1[nH]c2cc(-c3ccccc3)ccc2o1,84% (active)
12,O=C(NC(=S)Nc1nc(-c2ccccc2)cs1)c1ccco1,1% (active)
13,c1ccc2oc(-c3ccn[nH]3)cc2c1,-10%
14,O=C(O)c1cc(-c2cccc([N+](=O)[O-])c2)n[nH]1,-14%
15,COC(=O)c1ccc(C(=O)NC(=S)Nc2nc3c(s2)CC(C)CC3)cc1 (centres undefined),-10%
16,COc1ccc(NC(=O)CC23CC4CC(CC(C4)C2)C3)cn1,-17%
17,Cc1ccc(NC(=O)CN2C(=O)S/C(=C/c3ccc(-c4cc(C(=O)O)ccc4C)o3)C2=O)cc1C,-29%
18,CCCCCC(=O)NNC(=S)NC(=O)c1ccc([N+](=O)[O-])cc1,-24%
19,COc1ccc(C)cc1NC(=O)C(=O)NNC(=O)c1ccco1,55% (active)
20,CC1=NN(c2ccccc2)C(=O)/C1=C/c1ccc(-c2ccc(C)c(C(=O)O)c2)o1,-18%
21,COC(=O)c1ccc(C(=O)NC(=S)Nc2nc3c(s2)CCCC3)cc1,13% (active)
22,COc1ccc(C(=O)CC(=O)C(=O)Nc2ccccc2C(F)(F)F)cc1,13% (active)
23,CC(C)n1c(=S)[nH]c2scc(-c3cccs3)c2c1=O,79% (active)
24,COC(=O)c1ccc(-n2c(C)nc(=O)c(-c3ccccc3)c2C)cc1,-13%
25,CCC(=O)Nc1nnc(-c2ccccn2)o1,-17%
26,CCN(CC(=O)Nc1c(F)cccc1F)C(=O)c1ccc(Cl)c(S(=O)(=O)N2CCCCC2)c1,-19%
